An excerpt weighted towards active compounds, which were near 12% of everything screened.
BAZ2B block: blocks human BAZ2B | Q9UIF8 | AlphaScreen BAZ2B-H3K14Ac peptide displacement | Potency, µM (highest dose often 114 µM), without a hit: at the highest dose activity change, negative = inhibition, actives largely listed as inhibitors | hit rate 4.4% among 360,000; note: % is set by controls: 0 for no effect and ±100 for the full control effect; nearly all actives have a fitted effect of over 60% in size
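AlphaScreen displacement of biotin-H3(5-23)K14Ac peptide (50 nM final) from BAZ2B (50 nM final) in PBS pH 7.4, 0.01% Tween-20; complex preformed 30 min RT, then compounds (top 110 uM) 30 min RT, beads 20 min dark.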
Sfp inh: blocks B. subtilis Sfp PPTase activity | Q9F4F7 | Biochemical Sfp PPTase activity, qHTS | Potency, µM, for the others: largest response in the series, negative = inhibition, most hits filed as inhibitors | hit rate 3.5% among 310,000 | AID 1490;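 note: the enzyme is Sfp with the accession as filed and its product quenches rhodamine fluorescence; 0% = enzyme reaction without inhibitor and -100% = no enzyme wells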
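Sfp 15 nM + cpd, 15 min RT; start w/ rhodamine-CoA 5 uM, BHQ-2-YbbR 12.5 uM (final); 50 mM Hepes pH 7.6, 10 mM MgCl2, 0.01% NP-40, 0.01% BSA; read 525/598 nm at 0 and 30 min.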
JMJD2A Tudor: blocks the human JMJD2A Tudor domain | O75164 | AlphaScreen JMJD2A-Tudor / H3K4me3 peptide binding | Potency, µM (series often up to 114 µM), without a hit: at the top dose activity change, negative = inhibition, usual class: inhibitors | hit rate 4.4% among 390,000; note: % is set by controls: 0 for no effect and ±100 for the full control effect; nearly all actives have a fitted effect of over 50% in size
Target sequence (O75164 whole entry, looked up, the tested form may be a part): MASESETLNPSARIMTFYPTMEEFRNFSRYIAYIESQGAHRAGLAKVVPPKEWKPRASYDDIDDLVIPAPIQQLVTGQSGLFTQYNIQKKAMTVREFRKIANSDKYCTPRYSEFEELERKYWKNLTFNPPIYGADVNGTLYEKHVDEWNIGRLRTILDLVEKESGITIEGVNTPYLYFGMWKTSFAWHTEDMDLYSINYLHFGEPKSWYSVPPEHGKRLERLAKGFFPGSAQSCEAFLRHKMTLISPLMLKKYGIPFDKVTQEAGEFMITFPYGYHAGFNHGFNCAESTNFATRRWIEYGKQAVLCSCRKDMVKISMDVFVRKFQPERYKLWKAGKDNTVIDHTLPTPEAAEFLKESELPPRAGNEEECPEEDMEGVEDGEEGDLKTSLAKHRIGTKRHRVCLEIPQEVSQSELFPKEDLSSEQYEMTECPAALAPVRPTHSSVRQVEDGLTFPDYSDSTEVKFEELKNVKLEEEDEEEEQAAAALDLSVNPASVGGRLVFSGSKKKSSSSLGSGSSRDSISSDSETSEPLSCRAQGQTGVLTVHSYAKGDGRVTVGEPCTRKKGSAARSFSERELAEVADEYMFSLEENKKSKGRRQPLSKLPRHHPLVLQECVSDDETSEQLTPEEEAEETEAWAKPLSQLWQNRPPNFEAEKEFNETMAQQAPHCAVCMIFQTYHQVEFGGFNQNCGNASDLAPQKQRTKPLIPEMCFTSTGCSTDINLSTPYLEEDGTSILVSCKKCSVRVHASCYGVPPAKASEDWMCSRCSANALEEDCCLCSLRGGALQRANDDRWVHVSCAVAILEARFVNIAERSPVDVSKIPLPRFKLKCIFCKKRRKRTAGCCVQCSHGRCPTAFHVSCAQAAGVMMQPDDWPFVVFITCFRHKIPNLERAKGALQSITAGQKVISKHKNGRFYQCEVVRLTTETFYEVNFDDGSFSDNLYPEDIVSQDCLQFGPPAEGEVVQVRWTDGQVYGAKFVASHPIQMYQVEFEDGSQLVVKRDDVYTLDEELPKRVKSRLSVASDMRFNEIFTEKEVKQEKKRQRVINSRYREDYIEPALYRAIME
G9a block: blocks human histone lysine methyltransferase G9a; Q96KQ7; G9a H3K9 monomethylation, AlphaScreen, 2 h; Potency, µM (top dose mostly 102 µM), for the others: at the top dose activity, negative = inhibition, most hits filed as inhibitors; hit rate 8.8% among 350,000; note: % is set by controls: 0 for no effect and ±100 for the full control effect; nearly all actives have a fitted effect of over 75% in size
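Chemiluminescent proximity detection of H3K9 monomethylation, read after 10 min bead incubation in the dark. Reaction: 20 nM G9a, 500 nM biotin-H3K9 peptide, 20 uM SAM cofactor, 2 h, room temperature, following 15 min enzyme-compound preincubation.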
HP1b chromo inh: inhibitors of HP1-beta chromodomain binding to methylated histone tails; P83916; hit rate 0.56% among 390,000; AlphaScreen HP1-beta / biotin-H3K9me3 peptide binding; Potency, µM (series often up to 114 µM), without a hit: at the top dose activity change, negative = inhibition, hits mostly inhibitors; note: nearly all actives have a fitted effect of over 70% in size
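Compound inhibition of the preformed complex between 50 nM HP1-beta and 50 nM biotinylated H3K9me3 peptide was read by AlphaScreen. Buffer was PBS pH 7.4 with 0.01% Tween-20. Incubations ran 30 min at room temperature, with 10 ug/mL donor/acceptor beads.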
The depositor's hits bear a star; [ ] = another dose, or the depositor's remark. Calls come from the whole dose curve; as a rule, active = well fitted curve in the direction sought with a large enough effect; inconclusive = small, poorly fitted or top-dose-only effect, or another doubt; inactive = no such curve, though single readings can be large; an effect the other way counts as inactive or inconclusive. Potency is the fitted concentration of half-maximal effect.

`O=C(NCCCN1CCCCCC1)c1cc2c(=O)oc3ccccc3c2s1` gave BAZ2B block -11%, Sfp inh -21%, JMJD2A Tudor -24%, G9a block 79µM* and HP1b chromo inh 9%.
Screening CCn1nc(C(=O)OCC(=O)c2ccc3c(c2)OCCO3)c2ccccc2c1=O returned BAZ2B block -23%, Sfp inh 5%, JMJD2A Tudor 50µM*, G9a block inconclusive and HP1b chromo inh -2%.
`CCN(C(=O)c1nn(-c2ccc(C)cc2)c(=O)c2c1c1ccccc1n2C)c1ccc(F)cc1` gave JMJD2A Tudor -18%, G9a block 1.3µM* and HP1b chromo inh 9%.
Screening CCCCCn1c(-c2ccco2)nc2nc3ccccc3nc21 returned BAZ2B block 1%, Sfp inh inconclusive, JMJD2A Tudor 5%, G9a block -4%[59 µM] and HP1b chromo inh 44%.
`COc1ccc(N2C(=O)CSC2c2cccc(F)c2)c(OC)c1` (configuration not stated) gave BAZ2B block 1%, Sfp inh 6%, JMJD2A Tudor -2%, G9a block 48%[12.7 µM] and HP1b chromo inh 14%.
Screening CCC(=O)NC(c1cccs1)c1cc(Cl)c2ccccc2c1O (configuration not stated) returned BAZ2B block inconclusive, JMJD2A Tudor -24%, G9a block 2%[0.501 µM] and HP1b chromo inh 26%.
Cc1c(NS(=O)(=O)c2cc([N+](=O)[O-])ccc2Cl)c(=O)n(-c2ccccc2)n1C was read as JMJD2A Tudor -12% and HP1b chromo inh 9%.
For CCC(=O)N(CCc1ccccc1C)Cc1cc2ccc(C)cc2[nH]c1=O the results were BAZ2B block 9%, Sfp inh 17%, JMJD2A Tudor -11%, G9a block 10% and HP1b chromo inh 26%.
`O=C(/C=C/c1ccco1)OCc1nnc(-c2ccccc2)o1` gave BAZ2B block 50µM*, Sfp inh -16%, JMJD2A Tudor -26%, G9a block 50µM* and HP1b chromo inh 6%.
OC(CON=C1c2ccccc2-c2ccccc21)CN1CCNCC1 (configuration not stated) was read as BAZ2B block 20µM*, Sfp inh -54%, JMJD2A Tudor 3.5µM*, G9a block 50µM* and HP1b chromo inh inconclusive.
Screening O=[N+]([O-])c1cccnc1Sc1ccc(Cl)cc1 returned BAZ2B block 32µM*, Sfp inh -2%, JMJD2A Tudor 56µM*, G9a block 45µM* and HP1b chromo inh inconclusive.
Screening COC(=O)c1ccccc1NC(=O)COC(=O)/C=C/c1cccs1 returned JMJD2A Tudor -7% and HP1b chromo inh 23%.
`Cn1cc(C(=O)c2cccc(Cl)c2)cc1/C=N\O` gave BAZ2B block inconclusive, Sfp inh 17%, JMJD2A Tudor -20%, G9a block -22% and HP1b chromo inh 20%[57 µM].
`Cc1ccc(Cn2c(C3CCCN3c3nc(-c4ccc(F)cc4)cs3)nc3cc(Cl)c(Cl)cc32)cc1` (configuration not stated) gave JMJD2A Tudor -28% and HP1b chromo inh -5%.
Screening FC(F)(F)c1ccccc1-c1nccc(NCc2cccs2)n1 returned Sfp inh -11% and G9a block -6%[0.501 µM].
O=[N+]([O-])c1cc([N+](=O)[O-])c(Oc2c(F)ccc(F)c2F)cc1NN1CCCCC1 was read as BAZ2B block inconclusive, Sfp inh 16%, JMJD2A Tudor inconclusive, G9a block 32µM* and HP1b chromo inh inconclusive.
`COc1ccccc1NC(=O)CSc1nnnn1-c1ccccc1OC` gave BAZ2B block 6%, Sfp inh 12%, JMJD2A Tudor -9%, G9a block 71µM* and HP1b chromo inh 40%.

Screening data deposited in PubChem BioAssay by National Center for Advancing Translational Sciences (NCATS).
